From PubChem
Sampled rows, rich in hits. Any-hit rate of the full collection: about 14%.
A350 fluor: qHTS Assay for Spectroscopic Profiling in A350 Spectral Region | Compound autofluorescence, 340/450 nm, Alexa 350 dye-equivalents; hits give high values | max dye-equivalent concentration, M | 11% of 59,000 active | AID 590, 2007; in the data active = max dye-equivalent concentration above about 10 nM; inconclusive = mostly about 1.1 nM to 9.6 nM
AID923: qHTS Assay for Allosteric/Competitive Inhibitors of Caspase-1: Spectroscopic Profiling in AFC Spectral Region; compound fluorescence, AFC spectral region (405/520 nm); Potency, µM (titrated, usually from 57.5 µM), for the others: top-dose fluorescence increase, hits mostly activators; 1.1% of 75,000 active; AID 923, 2007; also: potency is read from the fitted curve at half-maximal effect; 0% is about no effect
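Baseline compound fluorescence (AFC region, 405 nm ex/520 nm em) taken from the intercept of kinetic reads with 50 nM caspase-1 and 5 uM Ac-WEHD-AFC; normalized to an on-plate AFC standard curve; compounds titrated up to 57 uM.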
HADH2 inhib: qHTS Assay for Inhibitors of HADH2 (Hydroxyacyl-Coenzyme A Dehydrogenase, Type II); 3.4% of 73,000 active; 3-hydroxyacyl-CoA dehydrogenase type-2 (Homo sapiens), Q99714; recombinant HADH2, NADH fluorescence, beta-hydroxybutyryl-CoA; Potency, µM (titrated, usually from 57.1 µM), for inactives: at the highest dose activity change, negative = inhibition, usual class: inhibitors; AID 886, 2007; also: potency is read from the fitted curve at half-maximal effect; % is scaled to controls: 0 for no effect and ±100 for the full control effect; nearly all actives have a fitted effect of over 60% in size
Target sequence (Q99714 whole entry, looked up, one chain of several): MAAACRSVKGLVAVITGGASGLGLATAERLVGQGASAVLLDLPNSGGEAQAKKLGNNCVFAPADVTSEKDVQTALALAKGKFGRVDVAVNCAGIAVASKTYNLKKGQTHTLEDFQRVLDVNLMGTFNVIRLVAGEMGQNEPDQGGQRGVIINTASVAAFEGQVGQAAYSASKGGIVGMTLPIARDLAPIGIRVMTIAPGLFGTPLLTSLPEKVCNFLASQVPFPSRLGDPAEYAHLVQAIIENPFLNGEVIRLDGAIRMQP
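Buffer 100 mM Tris-HCl pH 9.0/0.01% Tween-20; HADH2 20 nM; NAD+ 1 mM; beta-hydroxybutyryl-CoA 90 uM (all final). 15 min cpd preincubation, RT.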
4-MU autofl: qHTS Assay for Spectroscopic Profiling in 4-MU Spectral Region. compound autofluorescence, 340/450 nm, 4-MU equivalents; hits give high values. max dye-equivalent concentration, M. 11% of 59,000 active; in the data active = max dye-equivalent concentration above about 10 nM; inconclusive = mostly about 1.1 nM to 9.6 nM
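Compounds in 100 mM Tris, pH 8.0, sat 15 min at room temperature before fluorescence was read at 340 nm excitation/450 nm emission; a per-plate six-point 4-MU standard curve converted signals to dye-equivalent concentration at each compound concentration.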
CRE Fsk mod: Cell signaling CRE-BLA (Fsk stim). Potency, µM (highest dose often 38.2 µM), inactives show at the highest dose activity change, negative = inhibition, most hits filed as activators. 2.5% of 71,000 active. AID 662, 2007. CHO CRE-bla reporter (cAMP response element driving beta-lactamase), forskolin EC10, beta-lactamase ratio; active = well fitted activation curve with a large enough effect in the signal ratio, with a control signal flat, not every such curve was filed as active; inconclusive = small, poorly fitted or top-dose-only effect, or effect the other way, or a change in a side signal; the % refers to the signal ratio; also: potency is read from the fitted curve at half-maximal effect; % of control where 0% means no effect
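Using CellSensor CRE-bla CHO cells in Opti-MEM with 0.5% dialyzed FBS, compounds were titrated with EC10 NKH 477 for 3 h at 37 °C. CCF4 ratio (460/530 nm) gave %Activity; AC50 derived.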
HSD17B inhib: qHTS Assay for Inhibitors of HSD17B4, hydroxysteroid (17-beta) dehydrogenase 4. 3-hydroxyacyl-CoA dehydrogenase type-2 (Homo sapiens), Q99714. recombinant HSD17B10, NADH fluorescence kinetic. Potency, µM (top dose mostly 57.1 µM), for inactives: at the top dose activity change, negative = inhibition, hits mostly inhibitors. 7.6% of 75,000 active. AID 893, 2007;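 also: the protocol describes HADH2 (HSD17B10) and not the HSD17B4 of the title; potency is read from the fitted curve at half-maximal effect; % is scaled to controls: 0 for no effect and ±100 for the full control effect; nearly all actives have a fitted effect of over 70% in size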
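Activity followed as NADH fluorescence increase (ex 360, em 450 nm) every 30 seconds for 4 min, using final 90 uM beta-hydroxybutyryl CoA and 1 mM NAD+. Recombinant His-tagged enzyme, 20 nM, pH 9.0 Tris buffer, 15 min compound preincubation.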
The depositor's hits bear a star; [ ] = dose if it differs, or a comment. Unless noted, calls follow the shape of the dose curve; as a rule, active = well fitted curve in the direction sought with a large enough effect; inconclusive = small, poorly fitted or top-dose-only effect, or another doubt; inactive = no such curve, though single readings can be large; an effect the other way counts as inactive or inconclusive.

How did COc1ccc(Nc2nc(OC)nc(N3CCN(c4ccc(OC)cc4)CC3)n2)cc1 do in these assays?
AID923: 0%; HADH2 inhib: -2%; CRE Fsk mod: 18%; HSD17B inhib: 11%

What do the screens show for `CS(=O)c1nc(-c2ccc(Br)cc2)cc(-c2ccccc2)c1C#N` (centres undefined)?
A350 fluor: inactive; AID923: 0%; HADH2 inhib: 104%; 4-MU autofl: inactive; CRE Fsk mod: 15%; HSD17B inhib: 31%

Results for Clc1ccc2c(c1)[C@H]1OCC[C@H]1[C@@H](c1ccco1)N2 ?
AID923: 1%; HADH2 inhib: 6%; CRE Fsk mod: 9%; HSD17B inhib: -5%

What do the screens show for `CC1CC1C(=O)OCc1cc(=O)n2cc(Br)ccc2n1` (centres undefined)?
A350 fluor: 1.3e-08M*; AID923: 2%; HADH2 inhib: -1%; 4-MU autofl: 1.1e-08M*; CRE Fsk mod: inconclusive; HSD17B inhib: -15%

How did CC(=O)NC1(c2ccccc2)CCN(c2nc(C)cc(C)n2)CC1 do in these assays?
A350 fluor: inconclusive; AID923: 1%; HADH2 inhib: -5%; 4-MU autofl: inactive; CRE Fsk mod: 6%; HSD17B inhib: 25µM*

How did COc1cc2cc(CN(CCO)S(=O)(=O)c3ccccc3Cl)c(=O)[nH]c2cc1OC do in these assays?
A350 fluor: 3.3e-07M*; AID923: 13%; HADH2 inhib: 5%; 4-MU autofl: 2.6e-07M*; CRE Fsk mod: inconclusive; HSD17B inhib: 25µM*

Results for O=c1c2ccccc2nc(SCc2nnc(-c3ccccc3Br)o2)n1-c1ccccc1 ?
A350 fluor: inactive; AID923: -2%; HADH2 inhib: 1%; 4-MU autofl: inactive; CRE Fsk mod: 2.5µM*; HSD17B inhib: 3%

Results for O=C(Nc1ccc2c(c1)OCO2)c1c(Cl)nc2sccn12 ?
A350 fluor: 1.1e-08M*; AID923: 0%; HADH2 inhib: -24%; 4-MU autofl: inconclusive; CRE Fsk mod: inconclusive; HSD17B inhib: inconclusive

Results for Cn1c(SCC(=O)N2CCCCC2)nnc1-c1ccc(S(=O)(=O)N2CCOCC2)cc1 ?
A350 fluor: inactive; AID923: 0%; HADH2 inhib: -9%; 4-MU autofl: inactive; CRE Fsk mod: -6%; HSD17B inhib: 25µM*

How did Cn1c(=O)c2nc(-c3ccccc3)oc2c2ccccc21 do in these assays?
A350 fluor: inconclusive; AID923: 0%; HADH2 inhib: inactive; 4-MU autofl: inconclusive; CRE Fsk mod: inconclusive; HSD17B inhib: 25µM*

What do the screens show for `Cc1ccc2nc(-c3ccc(NC(=O)c4ccc(N)cc4)c(S(=O)(=O)O)c3)sc2c1`?
A350 fluor: 5.8e-06M*; AID923: 6%[11.5 µM]; HADH2 inhib: 2.5µM*; 4-MU autofl: 5.5e-06M*; CRE Fsk mod: 2%[7.6 µM]; HSD17B inhib: 3.2µM*

Results for CC(CC(=O)O)(CC(=O)O)C(=O)O ?
A350 fluor: inactive; AID923: 1%[11.5 µM]; HADH2 inhib: 11%[11.4 µM]; 4-MU autofl: inactive; CRE Fsk mod: 4%[7.6 µM]; HSD17B inhib: 2%[11.4 µM]

What do the screens show for `COc1cc2cc(CN(CCCO)S(=O)(=O)c3ccccc3Cl)c(=O)[nH]c2cc1OC`?
A350 fluor: 2.3e-07M*; AID923: 5%; HADH2 inhib: 34%; 4-MU autofl: 2.2e-07M*; CRE Fsk mod: 15%; HSD17B inhib: inconclusive

Results for O=C(Nc1nc2ccccc2n1CCN1CCCC1)C1CCCCC1 ?
A350 fluor: inactive; AID923: -1%; HADH2 inhib: 8%; 4-MU autofl: inactive; CRE Fsk mod: -8%; HSD17B inhib: 4%

Results for CCc1nc(SCc2ccccn2)c2c(=O)n(C)c(=O)n(C)c2n1 ?
AID923: 5%; HADH2 inhib: 5%; CRE Fsk mod: 2.5µM*; HSD17B inhib: 0%

Results for O=C(Nc1ccc(F)c(F)c1)c1ccc2c(c1)OCO2 ?
AID923: 0%; HADH2 inhib: -1%; CRE Fsk mod: 0%; HSD17B inhib: -5%
